The source of these data is article PMC12136788.

Numbering of substitutions follows the chain as printed. Over roughly 24,000 sequences, “enrichment r” has its median near 0.99; the highest 2% begin near 3.7. The sample as a whole holds a higher share of the highest values than the screen did.

Sequences and labels used below:
B1: chr17:34945718:34945719:+_ENSG00000005955_ENST00000304718|hu_hu|FALSE|FALSE (ssRNA)
RNA: GGGAGUUCUACAGUCCGACGAUCAUUUAACCGGCAGUAUUUAUUAAAUUUCUCCUUCAGAUGCUGUCGGUAUUGUUCUCUAUUGCUGUAGAAAGACUGGUUAUUAGCCAUAAAUGACUGUAUUUCAUCUUGUGAGAUAAAGAUCAACAGAGGAUUGAGCAUCA
B2: 90247206_90247326_4093_3pUTR_ENSMUSG00000012422_ENSMUST00000161568|mouse|control|control (ssRNA)
RNA: GGGAGUUCUACAGUCCGACGAUCUUCUCAGAAGUUAGUCAGGACCCCCUGUAACAAGGGCGAUUGCUAGCACCGUUUGAGAACAUUUAUUAUUACUAGAAGGUAACAAAGGAAGAGAAGAGCAGCCCUAAGAAUUUUCCAUUCCAACAGAGGAUUGAGCAUCA
B3: chr16:14738297:14738298:+_ENSG00000103429_ENST00000261658|hu_mus|FALSE|FALSE (ssRNA)
RNA: GGGAGUUCUACAGUCCGACGAUCGUUCAAGGUGGUGGGGUUAACCAGGGUGUCGUAGCAGCAGUGGCAGGAGAACUCGCUCACAGAAAUCUGAGGGCCGCUGCUUCUGACAGGAUGCUCUUCCUCCUGCUCUCUCAUGCUCAGCAACAGAGGAUUGAGCAUCA
B4: chr6:41757443:41757444:+_ENSG00000214736_ENST00000398881|hu_mus|hu_hu_hu_mus_False|98_108 (ssRNA)
RNA: GGGAGUUCUACAGUCCGACGAUCGAACUGUCUGCUGACCAGAGAAUAGCCGACACUGGGGGAUGGGGGGGCAGUGGGGGGGGGUUCAGGCAAGGAGAGGGAGUCAACUUCAGCUGCCACUCAGGUAGGAUCUUGUGGUCACAGCAACAGAGGAUUGAGCAUCA
B5: chr6:41757443:41757444:+_ENSG00000214736_ENST00000398881|hu_mus|hu_hu_hu_mus_False|78_98 (ssRNA)
RNA: GGGAGUUCUACAGUCCGACGAUCGAACCGUGCAGAGACCAGAGAAUAGCCGACACUGUGGACUCAAGGGGCAGUGGGGGGGGGUUCAGGCAAGGAGAGGGAGUCAACUUCAGCUGCCACUCAGGUAGGAUCUUGUGGUCACAGCAACAGAGGAUUGAGCAUCA
B6: chr6:41757443:41757444:+_ENSG00000214736_ENST00000398881|hu_mus|hu_hu_hu_mus_False|98_98 (ssRNA)
RNA: B5 RNA with U58G, A61G, C62A, C64G, A65G, A66G
B7: 75758389_75758509_1054_3pUTR_ENSMUSG00000032932_ENSMUST00000046283|mouse|control|control (ssRNA)
RNA: GGGAGUUCUACAGUCCGACGAUCUCAGAAAGGCCAGGUCUAAACACUCUAUUCACAUGGUGACCAUCUCCUGGGGUGAGCUGGUCUUUUGGCAGUUCAGAGUCACCAUUCUGAGGUUCCUUGCUGUCCUUCCCCUCCACAGUGCAACAGAGGAUUGAGCAUCA
B8: chr6:41757443:41757444:+_ENSG00000214736_ENST00000398881|hu_mus|hu_hu_hu_mus_False|48_98 (ssRNA)
RNA: B5 RNA with U58G, A61G, C62A, C64G, A65G, A66G, C90G, A95G
B9: chrX:98862621:98862622:+_ENSMUSG00000034160_ENSMUST00000044475|mus_hu|mus_mus_mus_hu_False|18_68 (ssRNA)
RNA: GGGAGUUCUACAGUCCGACGAUCCUGCAUCUCCUUUAGAGUGUUUCCCAUAUUAGAGUAGGCAUCAGCAAAUGUAGGACUGAUUCGAAUAGCCUCCUUAUAAUGCAUCAGAGCUUCCUGCAGCUUGCCCUGCUGCUGCAGUACCAACAGAGGAUUGAGCAUCA
B10: chr4:43703020:43703021:+_ENSMUSG00000078716_ENSMUST00000107866|mus_mus|FALSE|FALSE (ssRNA)
RNA: GGGAGUUCUACAGUCCGACGAUCCACACUGCCAGCAAUGAGCAUGUGCCAAAUGCUGUGAAUGUAGAAGUAGUUGUCCCGAGUCUCCACGAAAGCAUACAGUAGAACGGCACUGCCAGCAAUCAGGCUGCCGGGACACAGGUACAACAGAGGAUUGAGCAUCA
B11: chr2:130910683:130910684:-_ENSG00000136699_ENST00000351288|hu_hu|motif|central (ssRNA)
RNA: GGGAGUUCUACAGUCCGACGAUCGGAACACAGAGCCGCCAUCUGUCCUGCAAAUCUGUGGUUGAUGGCAGACGACAGCCGGAAGAGUGUGCGGACCAAGCUGGCGAUCUCAUAGCUCCGGAUGGGCUGCAGCUCCGGGUCCCCCAACAGAGGAUUGAGCAUCA
B12: chr17:56552419:56552420:-_ENSMUSG00000013236_ENSMUST00000086828|mus_mus|mus_mus_mus_hu_False|18_58 (ssRNA)
RNA: GGGAGUUCUACAGUCCGACGAUCAAAAAAUACACUAUUUAAAAAAAAUGAAAUGUCACGGGAUACAGUUACACUGACACUAUUAAAAGAAAGCUGGAUUCUGGUCCCAGCCCAGUGGCAGGCAGGGGCAGAGCGGGGAGGAGCCAACAGAGGAUUGAGCAUCA
B13: chr17:56552419:56552420:-_ENSMUSG00000013236_ENSMUST00000086828|mus_mus|mus_mus_mus_hu_False|18_98 (ssRNA)
RNA: B12 RNA with U38A, U39A, C77G, C79G, A81U
B14: chr17:56552419:56552420:-_ENSMUSG00000013236_ENSMUST00000086828|mus_mus|mus_mus_mus_hu_False|8_18 (ssRNA)
RNA: GGGAGUUCUACAGUCCGACGAUCAAAAAAUACACUAUUUAAAAAAAAUGAAAUGUCACGGGAUACAGUUACACUGAGAGUUUUAAAAGAAAGCUGGAUUCUGGUCCCAGCCCAGUGGCAGGCAGGGGAGUGCGGAAGAGGAGCCAACAGAGGAUUGAGCAUCA
B15: chr17:56552419:56552420:-_ENSMUSG00000013236_ENSMUST00000086828|mus_mus|mus_mus_mus_hu_False|1_18 (ssRNA)
RNA: B12 RNA with C77G, C79G, A81U, A138C, G139A, C143G
B16: chr17:56552419:56552420:-_ENSMUSG00000013236_ENSMUST00000086828|mus_mus|mus_mus_mus_hu_False|18_48 (ssRNA)
RNA: B12 RNA with C77G, C79G, A81U, G88A, G92A, C93U, U94A, G95A
B17: chr17:56552419:56552420:-_ENSMUSG00000013236_ENSMUST00000086828|mus_mus|mus_mus_mus_hu_False|18_18 (ssRNA)
RNA: B12 RNA with C77G, C79G, A81U
B18: chr5:145543945:145543946:-_ENSG00000133706_ENST00000545646|hu_hu|hu_hu_hu_mus_True|38_98 (ssRNA)
RNA: GGGAGUUCUACAGUCCGACGAUCCUGAACGGCCAGUGGCGGGAAAUAAUCAAGCCAGUGCUCUGCUUCAGAAAACUUCACUAUGUCGUCAUCAGAGAGGCCAAGGGAUUUCAUAAUGUCCCACUGGUACUUAGAAGAUCCUGCCAACAGAGGAUUGAGCAUCA
B19: 57396971_57397091_122_5pUTR_ENSMUSG00000021938_ENSMUST00000022507|mouse|control|control (ssRNA)
RNA: GGGAGUUCUACAGUCCGACGAUCGCUUCAGGUUUCCUCUUAACAUCAUCUUAGCAAGUUCGCUUGGGAUGCUGGAUGAGGCCUAGACGUCAAGGUACACACGUCUCCACAUGUAUCUAUGGAAACGAAGCAAGGAAAGCCAGGCAACAGAGGAUUGAGCAUCA
B20: 79664557_79664677_4134_CDS_ENSG00000146247_ENST00000275034|human|control|control (ssRNA)
RNA: GGGAGUUCUACAGUCCGACGAUCACGGAAAGGCUCUGAAUCUUCACAUUGAAAUAUGAGAUUUAACAAUUCUUCACACUGUUUCUUCCAUGCUUGAAUAUCGUAAGACUGGGCUCUAUUACGUAAUCUUCUUCUAGGCUGAUGCAACAGAGGAUUGAGCAUCA
B21: chr2:113333244:113333245:+_ENSG00000125630_ENST00000417433|hu_hu|FALSE|FALSE (ssRNA)
RNA: GGGAGUUCUACAGUCCGACGAUCAACAUCAAGUUAAACAACAUCCAGUUUCACUUUGAUGUUCAUAGCUGCCAGUUCAGCUACAAAAUACCGAAAAACAUAAGGCACAGAAACAGUAUCGAUAGUGUCACUGCGACUACACAGCAACAGAGGAUUGAGCAUCA
B22: chr5:128440902:128440903:+_ENSG00000066583_ENST00000173527|hu_mus|hu_hu_hu_mus_True|88_98 (ssRNA)
RNA: GGGAGUUCUACAGUCCGACGAUCUUGAACGGUGCUGCCAAGACCUUUAGGGUAUUGUUCCGUUAUGAUAACUGGAAUCCCUAAGAUCCGAGCUCCUUGCAACAGUCUCUGUCCCACACUAAUGAUGUCCCCAAAGUAUUUGAUCAACAGAGGAUUGAGCAUCA

This test addresses T1, UNK ZnF1-3 (human, UniProt Q9C0B0 31-174).
T1 sequence: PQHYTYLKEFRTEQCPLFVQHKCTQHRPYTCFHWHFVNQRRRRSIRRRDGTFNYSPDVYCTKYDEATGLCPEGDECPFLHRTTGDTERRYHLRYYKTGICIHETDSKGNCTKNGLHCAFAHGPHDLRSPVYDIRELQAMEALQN
The test is described as follows: nsRBNS (natural sequence RNA bind-n-seq); RBNS binding buffer (assumed for nsRBNS): 25 mM Tris pH 7.5, 150 mM KCl, 3 mM MgCl2, 0.01% Triton X-100, 500 ug/ml BSA, 20 U/ml SUPERase-In, 4 C; UNK is unkempt and MSI1 is Musashi-1; names of the RNAs are library labels; protein concentration not given here; high values mean tight binding.
In the case of B1, the binding signal turned out to be 0.361 enrichment R.
The value for B2 was 0.591 enrichment R; that for B3 was 0.931 enrichment R; that for B4 was 4.46 enrichment R.
Then B5, with 1.9 enrichment R; and B6, with 3.31 enrichment R; and B7, with 0.633 enrichment R.
The value for B8 was 5.8 enrichment R; that for B9 was 1.07 enrichment R; that for B10 was 0.899 enrichment R.
Molecule B11 showed a binding signal of 0.907 enrichment R.
Take B12: the binding signal came to 5.2 enrichment R.
The value for B13 was 6.3 enrichment R.
Then B14, with 3.69 enrichment R; and B15, with 3.35 enrichment R; and B16, with 7.31 enrichment R.
The value for B17 was 3.38 enrichment R.
Take B18: the binding signal was found to be 1.21 enrichment R.
B19 showed a binding signal of 0.72 enrichment R.
The value for B20 was 1.11 enrichment R.
On to B21, for which the binding signal is 0.877 enrichment R.
B22 gave a binding signal of 0.627 enrichment R.
